Source: the supplement of paper PMC6555819

How the values were obtained:
Assay in all cases: PBM binding z-score (relative to random genomic background probes); higher = stronger binding; sequences stand for … in GC…GCGATTGACAGCGTAGAATGAAGG
[1] = system: FXR:RXRa (NR concentration 270 nM, RXRa partner concentration 90 nM)
Summary of the method: (§1)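 Binding buffer was PBS pH 7.4 with 2% milk, 0.02% Triton X-100, 1 mM DTT, 0.2 mg/mL BSA and 0.4 mg/ml salmon testes DNA. In it, ligand-free nuclear receptor dimers were incubated 1 h on custom Agilent 4×180K protein-binding microarrays carrying double-stranded probes. Antibodies against each partner (one per run) detected binding, and z-scores were calculated against random background probes after regression normalization of scanned fluorescence.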

[2] = system: LXRa:RXRa (NR concentration 270 nM, RXRa partner concentration 90 nM)
Summary of the method: as §1

[3] = system: LXRa homodimer (NR concentration 270 nM)
Summary of the method: as §1

[4] = system: LXRb:RXRa (NR concentration 270 nM, RXRa partner concentration 90 nM)
Summary of the method: as §1

[5] = system: LXRb homodimer (NR concentration 270 nM)
Summary of the method: as §1

[6] = system: PPARg:RXRa (NR concentration 180 nM, RXRa partner concentration 90 nM)
Summary of the method: as §1

[7] = system: PPARg:RXRa 270nM:90nM, anti-RXR (NR concentration 270 nM, RXRa partner concentration 90 nM)
Summary of the method: as §1

[8] = system: PPARg:RXRa 30nM:10nM, anti-RXR (NR concentration 30 nM, RXRa partner concentration 10 nM)
Summary of the method: as §1

[9] = system: PPARg:RXRa 90nM:30nM, anti-RXR (NR concentration 90 nM, RXRa partner concentration 30 nM)
Summary of the method: as §1

| Sequence | PBM binding z-score [1] | PBM binding z-score [2] | PBM binding z-score [3] | PBM binding z-score [4] | PBM binding z-score [5] | PBM binding z-score [6] | PBM binding z-score [7] | PBM binding z-score [8] | PBM binding z-score [9] |
| --- | --- | --- | --- | --- | --- | --- | --- | --- | --- |
| AAATGTAGGTTAAGGGTCATTCAGGTTGGTTCGC | 5.31 | 4.71 | 3.07 | 4.53 | 1.39 | 11.7 | 9.63 | 10.5 | 10.8 |
| AGAATGAGGTTACACGTAGATCAGGGAAGAAAGT | 2.62 | 1.97 | -0.126 | 1.74 | -0.022 | 2.84 | 2.76 | 0.95 | 1.91 |
| GCTGCTCGGTCAACTGATGGTCAGCTAAAGCTCG | 0.704 | 0.751 | 0.0425 | -0.248 | -0.201 | -0.584 | -0.239 | -0.686 | -0.163 |
| ATCGAAAGGTGGACGAGGTGAGTATACACCGTTT | 0.217 | -0.178 | -0.304 | -0.111 | -0.212 | 0.872 | 0.439 | 0.356 | 0.402 |
| ATCGAAGGGTCGAAGGTGAGTATACCCACCCGAA | 1.3 | 1.26 | -0.26 | 1.21 | -0.316 | 2.73 | 3.11 | 1.08 | 2.47 |
| CGTCCAAGCTCAGCAGGTCAGTGAAAGCGACGTG | -0.394 | -0.404 | -0.449 | 0.048 | -1.03 | -0.464 | -0.756 | -1.14 | -0.879 |
| TAGCCTAAGTCATGGGCCAGTATACCACGCGAAC | -0.178 | -0.0929 | -0.218 | -0.0253 | -0.797 | 0.437 | 0.385 | -0.251 | 0.254 |
| CTCGAAAGGTGGTGCTCAGGTGAGTATACCAAAC | -0.352 | -0.533 | -0.489 | -0.329 | -0.573 | -0.375 | -0.0981 | -0.462 | -0.126 |
| TAGCCTAGGTCATAGGCCAGTATACCACGCGAAC | 4.26 | 3.46 | 0.285 | 2.09 | -0.0669 | 4.51 | 4.54 | 2.36 | 4.03 |
| CCTGCTAGTTCATGGTCAGCTAATCTACAGTATG | -0.0312 | 0.212 | -0.184 | 0.106 | -0.269 | -0.348 | -0.236 | -0.124 | -0.29 |
| GCTGCTAGGTCAACTGATGGTCAGCTAGAGCTCG | 3.85 | 2.95 | 0.128 | 1.85 | 0.313 | 2.7 | 2.98 | 0.27 | 2.01 |
| GCTGCTAGGTCGACTGATGGTCAGCTAAAGCTCG | -0.376 | -0.522 | -0.803 | -0.528 | -1.35 | -0.467 | -0.365 | -0.591 | -0.382 |
| GGAACGAGCGCAAAGTTGATAGCATCTGTCGACG | -0.856 | -0.827 | -0.68 | -1.1 | -1.22 | 1.51 | 3.31 | 0.951 | 2.9 |
